How the values were obtained:
Assay in all cases: DAPPL (digital affinity profiling via proximity ligation, sequencing); 10 mM Tris-HCl pH 7.5, 50 mM NaCl, 1 mM DTT, 4% glycerol, room temperature, 30 min; GST-TFs on glutathione beads, 16-mer random dsDNA library, 0.1% formaldehyde crosslink after washing; high values mean tight binding
Conditions in all cases: protein: recombinant; tags: N-terminal GST; dsDNA, one strand shown
ERF = biological target: T1, ERF (Homo sapiens, UniProt P50548 1-548)
T1 sequence: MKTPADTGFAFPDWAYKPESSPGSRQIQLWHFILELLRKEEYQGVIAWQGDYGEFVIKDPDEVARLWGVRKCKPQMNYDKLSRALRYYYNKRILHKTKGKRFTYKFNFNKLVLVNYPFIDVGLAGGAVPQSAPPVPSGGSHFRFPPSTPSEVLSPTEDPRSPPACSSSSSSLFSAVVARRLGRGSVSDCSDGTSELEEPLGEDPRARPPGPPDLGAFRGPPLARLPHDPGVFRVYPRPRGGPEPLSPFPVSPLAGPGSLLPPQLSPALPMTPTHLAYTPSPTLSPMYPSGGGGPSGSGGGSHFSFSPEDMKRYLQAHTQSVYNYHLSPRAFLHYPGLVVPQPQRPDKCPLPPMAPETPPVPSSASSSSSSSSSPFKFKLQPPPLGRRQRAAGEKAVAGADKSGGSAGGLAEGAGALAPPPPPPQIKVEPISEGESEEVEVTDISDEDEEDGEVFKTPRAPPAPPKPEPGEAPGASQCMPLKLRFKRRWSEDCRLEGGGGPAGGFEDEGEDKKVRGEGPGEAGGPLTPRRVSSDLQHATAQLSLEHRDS
In short: (§1)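 Binding signal is each hexamer's read frequency for a factor divided by its frequency in the tag-only sample. The factors were GST-fused human transcription factors from yeast, captured on glutathione beads, DNA-barcoded and pooled with that sample. Pools were incubated with 200 nmole of a random double-stranded 16-mer DNA library in Tris/NaCl/DTT/glycerol buffer at room temperature for 30 min, then washed, crosslinked with 0.1% formaldehyde, proximity-ligated with BsaI/T4 ligase (1 h, 37 °C), PCR-amplified and sequenced on an Illumina NextSeq500.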

ETV3L = biological target: T2, ETV3L (Homo sapiens, UniProt Q6ZN32 1-361)
T2 sequence: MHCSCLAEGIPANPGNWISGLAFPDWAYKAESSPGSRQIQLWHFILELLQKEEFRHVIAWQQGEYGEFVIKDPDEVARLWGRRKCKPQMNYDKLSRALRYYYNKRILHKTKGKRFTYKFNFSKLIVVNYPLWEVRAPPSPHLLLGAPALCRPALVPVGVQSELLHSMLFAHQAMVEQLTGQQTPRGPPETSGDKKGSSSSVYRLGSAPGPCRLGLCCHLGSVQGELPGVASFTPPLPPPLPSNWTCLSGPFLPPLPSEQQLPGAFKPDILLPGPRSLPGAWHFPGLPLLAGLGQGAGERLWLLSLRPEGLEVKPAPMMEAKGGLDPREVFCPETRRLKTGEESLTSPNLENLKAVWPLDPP
In short: as §1

ETS2 = biological target: T3, ETS2 (Homo sapiens, UniProt P15036 1-469)
T3 sequence: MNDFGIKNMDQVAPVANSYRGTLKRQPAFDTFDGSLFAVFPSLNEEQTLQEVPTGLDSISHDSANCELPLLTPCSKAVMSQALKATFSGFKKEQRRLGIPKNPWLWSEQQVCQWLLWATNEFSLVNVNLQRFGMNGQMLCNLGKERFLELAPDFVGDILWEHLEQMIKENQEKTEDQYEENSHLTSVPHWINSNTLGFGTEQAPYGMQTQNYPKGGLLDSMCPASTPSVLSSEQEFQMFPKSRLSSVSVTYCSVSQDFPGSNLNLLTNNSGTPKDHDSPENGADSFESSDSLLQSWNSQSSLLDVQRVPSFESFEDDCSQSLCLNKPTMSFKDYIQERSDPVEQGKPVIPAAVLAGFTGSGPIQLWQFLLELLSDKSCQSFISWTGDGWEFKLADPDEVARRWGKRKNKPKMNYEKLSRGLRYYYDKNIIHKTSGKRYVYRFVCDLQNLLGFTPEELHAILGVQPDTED
In short: as §1

SPDEF = biological target: T4, SPDEF (Homo sapiens, UniProt O95238 1-335)
T4 sequence: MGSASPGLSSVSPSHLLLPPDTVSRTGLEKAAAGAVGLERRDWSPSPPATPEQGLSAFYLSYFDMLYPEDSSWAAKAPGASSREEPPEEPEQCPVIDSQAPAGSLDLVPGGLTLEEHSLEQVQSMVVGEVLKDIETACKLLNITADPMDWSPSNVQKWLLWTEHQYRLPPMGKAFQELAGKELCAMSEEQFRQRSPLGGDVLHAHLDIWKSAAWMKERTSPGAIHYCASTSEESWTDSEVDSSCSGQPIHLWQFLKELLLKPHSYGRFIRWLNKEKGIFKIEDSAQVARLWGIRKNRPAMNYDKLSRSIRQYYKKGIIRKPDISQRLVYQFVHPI
In short: as §1

ETV7 = biological target: T5, ETV7 (Homo sapiens, UniProt Q9Y603 1-341)
T5 sequence: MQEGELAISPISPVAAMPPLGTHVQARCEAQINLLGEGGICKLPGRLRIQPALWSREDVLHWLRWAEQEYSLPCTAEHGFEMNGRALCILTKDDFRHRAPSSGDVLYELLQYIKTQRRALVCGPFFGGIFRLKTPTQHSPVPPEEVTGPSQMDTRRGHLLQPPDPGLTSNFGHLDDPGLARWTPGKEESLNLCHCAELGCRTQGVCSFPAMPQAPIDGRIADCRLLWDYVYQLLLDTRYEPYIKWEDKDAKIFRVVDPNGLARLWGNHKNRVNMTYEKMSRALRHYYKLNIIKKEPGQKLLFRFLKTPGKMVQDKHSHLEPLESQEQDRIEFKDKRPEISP
In short: as §1

ELF5 = biological target: T6, ELF5 (Homo sapiens, UniProt Q9UKW6-2 1-255)
T6 sequence: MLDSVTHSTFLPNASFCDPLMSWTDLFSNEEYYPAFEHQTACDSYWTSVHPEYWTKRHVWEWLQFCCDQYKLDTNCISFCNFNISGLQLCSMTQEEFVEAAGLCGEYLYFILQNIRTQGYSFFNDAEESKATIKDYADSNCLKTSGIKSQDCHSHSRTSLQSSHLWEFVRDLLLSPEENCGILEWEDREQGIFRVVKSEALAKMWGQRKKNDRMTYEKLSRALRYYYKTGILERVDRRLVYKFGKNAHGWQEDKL
In short: as §1

ETV3 = biological target: T7, ETV3 (Homo sapiens, UniProt P41162-2 1-143)
T7 sequence: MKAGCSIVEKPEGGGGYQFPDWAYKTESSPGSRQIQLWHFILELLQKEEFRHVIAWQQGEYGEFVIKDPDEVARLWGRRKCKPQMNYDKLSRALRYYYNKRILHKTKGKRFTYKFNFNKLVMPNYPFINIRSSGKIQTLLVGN
In short: as §1

ETV6 = ETV6 (Homo sapiens, UniProt P41212 1-452)
In short: as §1

ETV6, sequence (P41212 whole entry): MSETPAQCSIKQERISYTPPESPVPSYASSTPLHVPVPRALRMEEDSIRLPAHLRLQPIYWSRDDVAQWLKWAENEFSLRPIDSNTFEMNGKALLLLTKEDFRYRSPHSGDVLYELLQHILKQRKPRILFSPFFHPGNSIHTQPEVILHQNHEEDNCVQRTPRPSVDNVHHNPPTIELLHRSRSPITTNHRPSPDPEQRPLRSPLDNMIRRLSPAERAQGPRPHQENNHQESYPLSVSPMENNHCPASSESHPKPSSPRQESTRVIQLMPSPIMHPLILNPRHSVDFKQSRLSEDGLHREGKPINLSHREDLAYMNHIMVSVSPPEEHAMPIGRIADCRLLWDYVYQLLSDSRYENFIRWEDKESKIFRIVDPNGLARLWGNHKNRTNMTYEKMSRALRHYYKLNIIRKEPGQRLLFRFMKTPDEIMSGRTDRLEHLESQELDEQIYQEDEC

Sequence | binding signal (ERF) | binding signal (ETV3L) | binding signal (ETS2) | binding signal (SPDEF) | binding signal (ETV7) | binding signal (ELF5) | binding signal (ETV3) | binding signal (ETV6)
ACTGCA | 1.13 fold enrichment (6-mer frequency, TF over GST control) | 1.17 fold enrichment (6-mer frequency, TF over GST control) | 1.12 fold enrichment (6-mer frequency, TF over GST control) | 1.13 fold enrichment (6-mer frequency, TF over GST control) | 1.07 fold enrichment (6-mer frequency, TF over GST control) | 1.01 fold enrichment (6-mer frequency, TF over GST control) | 1.17 fold enrichment (6-mer frequency, TF over GST control) | 1.2 fold enrichment (6-mer frequency, TF over GST control)
CACCAT | 1.12 fold enrichment (6-mer frequency, TF over GST control) | 1.16 fold enrichment (6-mer frequency, TF over GST control) | 1.08 fold enrichment (6-mer frequency, TF over GST control) | 1.02 fold enrichment (6-mer frequency, TF over GST control) | 1.15 fold enrichment (6-mer frequency, TF over GST control) | 1.1 fold enrichment (6-mer frequency, TF over GST control) | 1.05 fold enrichment (6-mer frequency, TF over GST control) | 1.04 fold enrichment (6-mer frequency, TF over GST control)
ACCACT | 1.22 fold enrichment (6-mer frequency, TF over GST control) | 1.36 fold enrichment (6-mer frequency, TF over GST control) | 1.29 fold enrichment (6-mer frequency, TF over GST control) | 1.25 fold enrichment (6-mer frequency, TF over GST control) | 1.24 fold enrichment (6-mer frequency, TF over GST control) | 1.25 fold enrichment (6-mer frequency, TF over GST control) | 1.24 fold enrichment (6-mer frequency, TF over GST control) | 1.28 fold enrichment (6-mer frequency, TF over GST control)
CCTCAC | 1.09 fold enrichment (6-mer frequency, TF over GST control) | 1.19 fold enrichment (6-mer frequency, TF over GST control) | 1.19 fold enrichment (6-mer frequency, TF over GST control) | 1.24 fold enrichment (6-mer frequency, TF over GST control) | 1.15 fold enrichment (6-mer frequency, TF over GST control) | 1.22 fold enrichment (6-mer frequency, TF over GST control) | 1.12 fold enrichment (6-mer frequency, TF over GST control) | 1.07 fold enrichment (6-mer frequency, TF over GST control)
CGACGA | 1.12 fold enrichment (6-mer frequency, TF over GST control) | 1.13 fold enrichment (6-mer frequency, TF over GST control) | 1.13 fold enrichment (6-mer frequency, TF over GST control) | 1.13 fold enrichment (6-mer frequency, TF over GST control) | 1.11 fold enrichment (6-mer frequency, TF over GST control) | 1.09 fold enrichment (6-mer frequency, TF over GST control) | 1.12 fold enrichment (6-mer frequency, TF over GST control) | 1.17 fold enrichment (6-mer frequency, TF over GST control)
GGGTTT | 1.17 fold enrichment (6-mer frequency, TF over GST control) | 1.1 fold enrichment (6-mer frequency, TF over GST control) | 1.1 fold enrichment (6-mer frequency, TF over GST control) | 1 fold enrichment (6-mer frequency, TF over GST control) | 1.12 fold enrichment (6-mer frequency, TF over GST control) | 1.1 fold enrichment (6-mer frequency, TF over GST control) | 1.18 fold enrichment (6-mer frequency, TF over GST control) | 1.07 fold enrichment (6-mer frequency, TF over GST control)
AATATA | 1.39 fold enrichment (6-mer frequency, TF over GST control) | 1.31 fold enrichment (6-mer frequency, TF over GST control) | 1.34 fold enrichment (6-mer frequency, TF over GST control) | 1.23 fold enrichment (6-mer frequency, TF over GST control) | 1.36 fold enrichment (6-mer frequency, TF over GST control) | 1.33 fold enrichment (6-mer frequency, TF over GST control) | 1.35 fold enrichment (6-mer frequency, TF over GST control) | 1.36 fold enrichment (6-mer frequency, TF over GST control)
